Reference: PubChem BioAssay (Tox21)
Values without a mark were called inactive. Where a call stands in place of a potency, no number is given. Active and inactive are the calls of the source. Calls come from the whole dose curve; as a rule, active = well fitted curve in the direction sought with a large enough effect in the repeat runs; inconclusive = weak or mixed curves; inactive = flat fitted curve, though single readings scatter.

test: qHTS assay to test for compound auto fluorescence at 460 nm (blue) in HEK293 cells (AID 720678); conditions: blue autofluorescence 405/460 nm; series mostly up to 91.3 µM; note: potency is the fitted concentration of half-maximal effect
Procedure, shortened: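 Auto fluorescence in the blue band was quantified as triamterene equivalency. HEK293 cells were seeded at 2,000/well, dosed after a 4-5 hr attachment, and kept overnight at 37C before the 405/460 nm reading.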
Tags give direction and shape of the fitted curve or compound fluorescence and quenching.

SMILES | Potency | fluorescence, % of triamterene
CC(C)CCOC(=O)c1ccc(N(C)C)cc1 | inactive | 
CCCCCCCCCCCCc1ccccc1O | inactive | 
O=C(Cl)c1cccc(C(=O)Cl)c1 | inactive | 
CC(=O)CC(=O)Nc1ccc2[nH]c(=O)[nH]c2c1 | inactive | 
C1COC(NC(C2CC2)C2CC2)=N1 | inactive | 
CCCCCC(=O)O[C@]1(C(C)=O)CC[C@H]2[C@@H]3CCC4=CC(=O)CC[C@]4(C)[C@H]3CC[C@@]21C | inactive | 
CC(C)(c1ccccc1)c1ccc(Nc2ccc(C(C)(C)c3ccccc3)cc2)cc1 | inactive | 
CC(=O)C1=C(C)[C@@H]2C[C@@]3(C1)[C@H](C)CC[C@H]3C2(C)C | inactive | 
C=CC(=O)OCCCCCCOC(=O)C=C | inactive | 
O=C(OCc1ccccc1)c1ccc(O)cc1 | inactive | 
COc1nc(C)nc(Cl)c1NC1=NCCN1 |  | 0.0425% [at 18.6 µM]
O=Nc1ccc(Nc2ccccc2)cc1 | inactive | 
COc1ccc(COC(C)=O)cc1 | inactive | 
Oc1ccc(Cl)cc1Cc1cc(Cl)ccc1O | inactive | 
CNCCC(Oc1ccc(C(F)(F)F)cc1)c1ccccc1 (centres undefined) | inactive | 
CCn1c2ccccc2c2cc(N)ccc21 | inactive | 
Nc1ccc2cc3ccccc3cc2c1 | 44.7 µM [fluorescent] (active) | 
CC(=O)Nc1ccc(C(=O)CCl)cc1 | inactive | 
BrC1CCC(Br)C(Br)CCC(Br)C(Br)CCC1Br (centres undefined) | inactive | 
CCCCC(CC)COC(=O)CC(C(=O)OCC(CC)CCCC)S(=O)(=O)O (centres undefined) | inactive | 
CC[C@]1(O)C[C@@H]2CN(CCc3c([nH]c4ccccc34)[C@@](C(=O)OC)(c3cc4c(cc3OC)N(C)[C@H]3[C@@](O)(C(=O)OC)[C@H](OC(C)=O)[C@]5(CC)C=CCN6CC[C@]43[C@@H]65)C2)C1 | inactive | 
CCCN[C@H]1CCc2nc(N)sc2C1 | inactive | 

test: qHTS assay to test for compound auto fluorescence at 590 nm (red) in HEK293 cells (AID 720679); conditions: red autofluorescence 540/590 nm; series mostly up to 91.3 µM
Procedure, shortened: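 Autofluorescence equivalency to Rose Bengal sodium, 540/590nm, in HEK293 cells exposed overnight to 23 nL compound per well.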

SMILES | outcome | fluorescence, % of fluorescent control
CC(C)CCOC(=O)c1ccc(N(C)C)cc1 | inactive | 
CC(N)=O | inactive | 
CCCCCCCCCCCCc1ccccc1O | inactive | 
N[C@@H]1CONC1=O | inactive | 
O=C(Cl)c1cccc(C(=O)Cl)c1 | inactive | 
CC(=O)CC(=O)Nc1ccc2[nH]c(=O)[nH]c2c1 | inactive | 
C1COC(NC(C2CC2)C2CC2)=N1 | inactive | 
CCCCCC(=O)O[C@]1(C(C)=O)CC[C@H]2[C@@H]3CCC4=CC(=O)CC[C@]4(C)[C@H]3CC[C@@]21C | inactive | 
c1cc(C(c2ccc(OCC3CO3)cc2)C(c2ccc(OCC3CO3)cc2)c2ccc(OCC3CO3)cc2)ccc1OCC1CO1 (centres undefined) | inactive | 
CC(C)(c1ccccc1)c1ccc(Nc2ccc(C(C)(C)c3ccccc3)cc2)cc1 | inactive | 
CC(=O)C1=C(C)[C@@H]2C[C@@]3(C1)[C@H](C)CC[C@H]3C2(C)C | inactive | 
C=CC(=O)OCCCCCCOC(=O)C=C | inactive | 
O=C(OCc1ccccc1)c1ccc(O)cc1 | inactive | 
COc1nc(C)nc(Cl)c1NC1=NCCN1 |  | -0.0076% [at 18.6 µM]
O=Nc1ccc(Nc2ccccc2)cc1 | inactive | 
CCC(=O)/C=C/C1C(C)=CCCC1(C)C (centres undefined) | inactive | 

SMILES | outcome | fluorescence, % of fluorescent control
COc1ccc(COC(C)=O)cc1 | inactive | 
Oc1c(Cl)cc(Cl)cc1Sc1cc(Cl)cc(Cl)c1O | inactive | 
CNCCC(Oc1ccc(C(F)(F)F)cc1)c1ccccc1 (centres undefined) | inactive | 
O | inactive | 
CC(C)(C)NC(=O)[C@@H]1CN(Cc2cccnc2)CCN1C[C@@H](O)C[C@@H](Cc1ccccc1)C(=O)N[C@H]1c2ccccc2C[C@H]1O | inactive | 
CCn1c2ccccc2c2cc(N)ccc21 | inactive | 
Cc1c(O)cccc1C(=O)N[C@@H](CSc1ccccc1)[C@H](O)CN1C[C@H]2CCCC[C@H]2C[C@H]1C(=O)NC(C)(C)C | inactive | 
Nc1ccc2cc3ccccc3cc2c1 | inactive | 
NC(=Nc1ccccc1)Nc1ccccc1 | inactive | 
BrC1CCC(Br)C(Br)CCC(Br)C(Br)CCC1Br (centres undefined) | inactive | 
CCCCC(CC)COC(=O)CC(C(=O)OCC(CC)CCCC)S(=O)(=O)O (centres undefined) | inactive | 
CC[C@]1(O)C[C@@H]2CN(CCc3c([nH]c4ccccc34)[C@@](C(=O)OC)(c3cc4c(cc3OC)N(C)[C@H]3[C@@](O)(C(=O)OC)[C@H](OC(C)=O)[C@]5(CC)C=CCN6CC[C@]43[C@@H]65)C2)C1 | inactive | 
CCCOC(=O)c1cc(O)c(O)c(O)c1 | inactive | 
CCCN[C@H]1CCc2nc(N)sc2C1 | inactive | 
CCOc1ccc2c(c1)C(C)=CC(C)(C)N2 | inactive | 
CCCCCCC(O)CCCCCCCCCCC(=O)O (centres undefined) | inactive | 
